# Assay results published in PubChem BioAssay (EPA / NIEHS).
# Records with an inconclusive call do not appear. Active and inactive are the calls of the source. How the source made its calls, unless noted: active means hit-call score of the fitted dose curve at least 0.9, where 1 is the maximum; inactive means score below 0.9.
# Assays:
# [1] = biological target: Retinoic acid receptor RXR-alpha (Homo sapiens) (UniProt P19793); experiment: ATG_RXRa_TRANS: Attagene TRANS-FACTORIAL HepG2 Assay for human Retinoid X Receptor alpha (RXRa) (AID 2283012; active means hit-call score of the fitted dose curve at least 0.9, where 1 is the maximum)
# Sequence of Retinoic acid receptor RXR-alpha (Homo sapiens) (P19793 whole entry, looked up, the tested form may be a part): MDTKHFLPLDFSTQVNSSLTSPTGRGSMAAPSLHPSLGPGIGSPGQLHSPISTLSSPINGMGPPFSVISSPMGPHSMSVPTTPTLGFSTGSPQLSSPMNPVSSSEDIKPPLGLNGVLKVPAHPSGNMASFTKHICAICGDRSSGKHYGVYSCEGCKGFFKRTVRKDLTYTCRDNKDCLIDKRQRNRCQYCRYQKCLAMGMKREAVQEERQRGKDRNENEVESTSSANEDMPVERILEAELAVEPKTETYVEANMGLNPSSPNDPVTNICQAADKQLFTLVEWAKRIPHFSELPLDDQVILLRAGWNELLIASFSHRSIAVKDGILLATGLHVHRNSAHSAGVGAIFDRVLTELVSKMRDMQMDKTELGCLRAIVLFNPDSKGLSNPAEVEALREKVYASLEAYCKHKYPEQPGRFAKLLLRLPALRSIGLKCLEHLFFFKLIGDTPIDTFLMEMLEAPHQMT
# Summary of the method: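 Transient transfection of human HepG2 with multiple GAL4-UAS reporter constructs; 24 h compound exposure; total RNA isolated, reverse-transcribed, PCR-amplified, 6-FAM labelled, HpaI-cut, resolved by capillary electrophoresis. Positive-direction fit versus DMSO.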
# [2] = read-out: E-selectin (Homo sapiens) (UniProt P16581); experiment: BSK_3C_Eselectin: BioMAP Diversity Plus: 3C Assay for Eselectin Biomarker Activity (AID 2283015); details: primary human endothelial cells (HUVEC); actives raise or lower the signal;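 on outcome: cell surface E-selectin protein quantified by ELISA 24 h after dosing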
# Summary of the method: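 HUVEC, 3C stimulation; compound exposure 24 h; E-selectin by ELISA; gain- or loss-of-signal fitted bidirectionally vs DMSO baseline.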
# [3] = read-out: Interleukin-1 alpha (IL1a), IL1A (gene 3552); experiment: BSK_BE3C_IL1a: BioMAP Diversity Plus: BE3C Assay for Interleukin-1 alpha (IL1a) Biomarker Activity (AID 2283016); details: primary human bronchial epithelial cells; actives raise or lower the signal
# Summary of the method: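 BE3C primary human bronchial epithelium; cpd 24 h; IL-1a by ELISA; bidirectional fit vs DMSO; parallel SRB (0.1% SRB, 10% TCA fix, 560 nm) for cytotoxicity.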
# [4] = read-out: Monocyte Chemoattractant Protein-1 (MCP1), CCL2 (gene 6347); experiment: BSK_3C_MCP1: BioMAP Diversity Plus: 3C Assay for Monocyte Chemoattractant Protein-1 (MCP1) Biomarker Activity (AID 2283017); details: primary human endothelial cells (HUVEC); actives raise or lower the signal
# Summary of the method: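 HUVEC, 3C system; 24 h chemical exposure; MCP-1 by ELISA; bidirectional curve fit vs DMSO baseline.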
# [5] = read-out: Monocyte Chemoattractant Protein-1 (MCP1), CCL2 (gene 6347); experiment: BSK_4H_MCP1: BioMAP Diversity Plus: 4H Assay for Monocyte Chemoattractant Protein-1 (MCP1) Biomarker Activity (AID 2283018); details: primary human endothelial cells (HUVEC); actives raise or lower the signal
# Summary of the method: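 ELISA read-out of MCP-1 from human vascular endothelial primary cells taken at 24 hours after compound exposure. Activity was fitted in both directions relative to DMSO, which served as negative control.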
# [6] = read-out: Human Leukocyte Antigen - DR isotype (HLADR), HLA-DRA (gene 3122); experiment: BSK_3C_HLADR: BioMAP Diversity Plus: 3C Assay for Human Leukocyte Antigen - DR isotype (HLADR) Biomarker Activity (AID 2283019); details: primary human endothelial cells (HUVEC); actives raise or lower the signal;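 further: ELISA of cell-surface HLA-DR on HUVEC 24 h after dosing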
# Summary of the method: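 HUVEC, 3C stimulation, 24 h post-dose; HLA-DR by ELISA; bidirectional curve fit vs DMSO baseline; gain or loss of signal scored.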
# [7] = read-out: Interleukin-8 (IL8), CXCL8 (gene 3576); experiment: BSK_3C_IL8: BioMAP Diversity Plus: 3C Assay for Interleukin-8 (IL8) Biomarker Activity (AID 2283020); details: primary human endothelial cells (HUVEC); actives raise or lower the signal
# Summary of the method: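 ELISA read-out of IL-8 from human umbilical vein endothelium, measured 24 h after chemical dosing. Activity is expressed relative to DMSO negative control, with both increases and decreases fitted.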
# [8] = read-out: Monokine induced gamma interferon (MIG), CXCL9 (gene 4283); experiment: BSK_3C_MIG: BioMAP Diversity Plus: 3C Assay for Monokine induced gamma interferon (MIG) Biomarker Activity (AID 2283021); details: primary human endothelial cells (HUVEC); actives raise or lower the signal;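 on AC50: MIG protein level measured by immunoassay in the treated endothelial cultures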
# Summary of the method: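 Read-out is ELISA detection of MIG on human umbilical vein endothelial cells, taken 24 h after dosing. Gain or loss of signal was scored relative to DMSO controls using bidirectional curve fitting.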
# [9] = biological target: human Vitamin D Receptor (VDR), VDR (gene 7421) (UniProt P11473); experiment: ATG_VDR_TRANS: Attagene TRANS-FACTORIAL HepG2 Assay for human Vitamin D Receptor (VDR) (AID 2283022; active means hit-call score of the fitted dose curve at least 0.9, where 1 is the maximum)
# Sequence of human Vitamin D Receptor (VDR), VDR (gene 7421) (P11473 whole entry, looked up, the tested form may be a part): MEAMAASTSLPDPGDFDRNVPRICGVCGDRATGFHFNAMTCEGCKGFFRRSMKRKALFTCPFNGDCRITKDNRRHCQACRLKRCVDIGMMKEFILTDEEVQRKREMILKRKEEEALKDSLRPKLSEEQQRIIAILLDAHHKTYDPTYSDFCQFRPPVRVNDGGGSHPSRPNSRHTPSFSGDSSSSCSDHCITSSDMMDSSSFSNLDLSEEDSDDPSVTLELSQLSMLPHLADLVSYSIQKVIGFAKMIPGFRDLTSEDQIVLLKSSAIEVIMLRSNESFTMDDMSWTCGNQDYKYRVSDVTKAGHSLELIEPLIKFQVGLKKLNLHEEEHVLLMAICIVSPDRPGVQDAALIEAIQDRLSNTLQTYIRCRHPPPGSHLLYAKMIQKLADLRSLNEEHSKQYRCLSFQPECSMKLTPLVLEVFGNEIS
# Summary of the method: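 RT-PCR/capillary electrophoresis read-out of reporter mRNA induction in transiently transfected HepG2; 24 h dosing; chimeric NR-Gal4 (TRANS format); gain-of-signal fit against DMSO baseline.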
# [10] = BSK_3C_SRB: Viability Assessment in the BioMAP Diversity Plus: 3C Assay (AID 2283023); details: primary human endothelial cells (HUVEC);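 further: fitted both ways against DMSO so a hit may be signal rise or drop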
# Summary of the method: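 HUVEC, 24 h post-dose; 10% TCA fix, 0.1% SRB stain, A560 nm. Bidirectional curve fit vs DMSO negative control.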
# [11] = read-out: Matrix Metallopeptidase 1 (MMP1), MMP1 (gene 4312); experiment: BSK_BE3C_MMP1: BioMAP Diversity Plus: BE3C Assay for Matrix Metallopeptidase 1 (MMP1) Biomarker Activity (AID 2283024); details: primary human bronchial epithelial cells; actives raise or lower the signal
# Summary of the method: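 Human bronchial epithelial cells (BE3C system) exposed to compound for 24 h; MMP1 then quantified by ELISA. Activity was fitted in both directions relative to DMSO.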
# [12] = BSK_3C_Vis: BioMAP Diversity Plus: 3C Assay for Morphology Visualization (AID 2283025); details: primary human endothelial cells (HUVEC);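 further: fitted both ways so gain or loss versus DMSO counts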;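 on AC50: light microscopy image of cell morphology used as background control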
# Summary of the method: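 Chemicals were added to primary human umbilical vein endothelium, cells were incubated 24 h, and morphology was then visualized by light microscopy. Gain or loss of signal was fitted bidirectionally relative to DMSO.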
# [13] = read-out: Pselectin, SELP (gene 6403); experiment: BSK_4H_Pselectin: BioMAP Diversity Plus: 4H Assay for Pselectin Biomarker Activity (AID 2283026); details: primary human endothelial cells (HUVEC); actives raise or lower the signal
# Summary of the method: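 ELISA read-out of P-selectin on human umbilical vein endothelium after 24 h of dosing. Values derive from bidirectional fitting relative to DMSO. Parallel SRB protein staining flagged overt cytotoxicity.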
# [14] = BSK_4H_SRB: Viability Assessment in the BioMAP Diversity Plus: 4H Assay (AID 2283027); details: primary human endothelial cells (HUVEC);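 further: cells exposed to compound for 24 h before staining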;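 on AC50: curves fitted both ways versus DMSO so AC50 may be loss or gain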
# Summary of the method: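 Absorbance at 560 nm of SRB-stained total protein served as the viability read-out in confluent primary human umbilical vein endothelium 24 h after chemical treatment. Curves were fitted bidirectionally against DMSO as negative control.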
# [15] = BSK_BE3C_SRB: Viability Assessment in the BioMAP Diversity Plus: BE3C Assay (AID 2283028); details: primary human bronchial epithelial cells;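 on AC50: fitted both ways so AC50 may mark signal gain or loss versus DMSO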
# Summary of the method: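 Primary human bronchial epithelium; chemical dosing, 24 h; 10% TCA fix, 0.1% SRB stain, A560; bidirectional fit vs DMSO baseline.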
# [16] = read-out: Thrombomodulin, THBD (gene 7056); experiment: BSK_3C_Thrombomodulin: BioMAP Diversity Plus: 3C Assay for Thrombomodulin Biomarker Activity (AID 2283029); details: primary human endothelial cells (HUVEC); actives raise or lower the signal
# Summary of the method: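 Read-out is ELISA of thrombomodulin on human umbilical vein endothelium 24 h after chemical dosing. Gain or loss of signal is scored relative to DMSO. Overt cytotoxicity is checked in parallel cultures by sulforhodamine B staining.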
# [17] = read-out: Urokinase-type plasminogen activator receptor (uPAR), PLAUR (gene 5329); experiment: BSK_4H_uPAR: BioMAP Diversity Plus: 4H Assay for Urokinase-type plasminogen activator receptor (uPAR) Biomarker Activity (AID 2283030); details: primary human endothelial cells (HUVEC); actives raise or lower the signal
# Summary of the method: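 HUVEC, 24 h post-dose; uPAR by ELISA; bidirectional fit vs DMSO baseline.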
# [18] = read-out: Vascular endothelial growth factor receptor 2 (Homo sapiens) (UniProt P35968); experiment: BSK_4H_VEGFRII: BioMAP Diversity Plus: 4H Assay for Vascular endothelial growth factor receptor 2 (VEGFR2) Biomarker Activity (AID 2283031); details: primary human endothelial cells (HUVEC); actives raise or lower the signal
# Summary of the method: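 HUVEC (human primary), 4H system; 24 h post-dose; VEGFRII by ELISA; bidirectional curve fit vs DMSO baseline; gain or loss of signal scored.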
# [19] = biological target: human Thyroid Receptor alpha (THRa1), THRA (gene 7067) (UniProt P10827); experiment: ATG_THRa1_TRANS: Attagene TRANS-FACTORIAL HepG2 Assay for human Thyroid Receptor alpha (THRa1) (AID 2283014; active means hit-call score of the fitted dose curve at least 0.9, where 1 is the maximum)
# Sequence of human Thyroid Receptor alpha (THRa1), THRA (gene 7067) (P10827 whole entry, looked up, the tested form may be a part): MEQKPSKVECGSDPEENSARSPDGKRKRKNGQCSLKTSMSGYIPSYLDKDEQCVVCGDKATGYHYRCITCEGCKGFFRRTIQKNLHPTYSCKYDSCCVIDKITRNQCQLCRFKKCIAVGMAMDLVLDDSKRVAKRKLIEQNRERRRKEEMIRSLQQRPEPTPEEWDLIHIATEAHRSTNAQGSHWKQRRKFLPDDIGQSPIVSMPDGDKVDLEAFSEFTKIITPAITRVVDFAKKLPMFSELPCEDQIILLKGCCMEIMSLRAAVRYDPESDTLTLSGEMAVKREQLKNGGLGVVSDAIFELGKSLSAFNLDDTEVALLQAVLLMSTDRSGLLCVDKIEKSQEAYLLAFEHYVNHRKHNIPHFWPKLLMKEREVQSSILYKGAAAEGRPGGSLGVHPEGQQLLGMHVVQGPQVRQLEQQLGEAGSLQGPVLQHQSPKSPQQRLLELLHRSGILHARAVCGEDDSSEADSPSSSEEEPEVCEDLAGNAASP
# Summary of the method: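 Transient HepG2 transfection, NR-Gal4 chimera driving GAL4-UAS reporters; 24 h compound exposure; total RNA, oligo(dT) RT, PCR, fluorescent primer extension, capillary electrophoresis. Upward direction vs DMSO control.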
# Sequence of E-selectin (Homo sapiens) (P16581 whole entry, looked up): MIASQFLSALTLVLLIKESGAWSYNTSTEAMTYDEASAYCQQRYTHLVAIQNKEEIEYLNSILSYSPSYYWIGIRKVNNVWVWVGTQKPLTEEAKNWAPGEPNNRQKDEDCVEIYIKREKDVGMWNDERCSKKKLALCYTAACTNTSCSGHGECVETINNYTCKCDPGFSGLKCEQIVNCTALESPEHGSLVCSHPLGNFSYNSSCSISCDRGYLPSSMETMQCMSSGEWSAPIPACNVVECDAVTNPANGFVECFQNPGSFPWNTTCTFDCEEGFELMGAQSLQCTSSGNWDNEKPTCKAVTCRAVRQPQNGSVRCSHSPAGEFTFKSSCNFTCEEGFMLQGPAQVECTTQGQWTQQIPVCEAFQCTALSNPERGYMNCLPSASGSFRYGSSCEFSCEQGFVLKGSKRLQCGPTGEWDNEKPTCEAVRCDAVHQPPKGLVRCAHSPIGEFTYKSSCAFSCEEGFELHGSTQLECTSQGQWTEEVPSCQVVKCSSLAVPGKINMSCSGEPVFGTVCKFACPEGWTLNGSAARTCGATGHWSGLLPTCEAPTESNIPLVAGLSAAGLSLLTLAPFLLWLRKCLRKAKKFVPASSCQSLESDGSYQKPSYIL
compound,measurement,setting,value
CCC(C)N(C)C(=O)c1cc2ccccc2c(-c2ccccc2Cl)n1 (configuration not stated),outcome,[1],inactive
same,outcome,[2],inactive
same,outcome,[3],inactive
same,outcome,[4],inactive
same,outcome,[5],inactive
same,outcome,[6],inactive
same,outcome,[7],inactive
same,outcome,[8],inactive
same,outcome,[9],inactive
same,outcome,[10],inactive
same,outcome,[11],inactive
same,outcome,[12],inactive
same,outcome,[13],inactive
same,outcome,[14],inactive
same,outcome,[15],inactive
same,outcome,[16],inactive
same,outcome,[17],inactive
same,outcome,[18],inactive
O=C1NC(=O)C(c2ccccc2)(c2ccccc2)N1,outcome,[1],inactive
same,outcome,[2],inactive
same,outcome,[3],inactive
same,outcome,[4],inactive
same,outcome,[5],inactive
same,outcome,[6],inactive
same,outcome,[7],inactive
same,outcome,[8],inactive
same,outcome,[10],inactive
same,outcome,[12],inactive
same,outcome,[13],inactive
same,outcome,[14],inactive
same,outcome,[15],inactive
same,outcome,[16],inactive
same,outcome,[17],inactive
same,outcome,[18],inactive
CC(N)=O,outcome,[1],inactive
same,outcome,[19],inactive
same,outcome,[2],inactive
same,outcome,[3],inactive
same,outcome,[4],inactive
same,outcome,[5],inactive
same,outcome,[6],inactive
same,outcome,[7],inactive
same,outcome,[8],inactive
same,outcome,[10],inactive
same,outcome,[11],inactive
same,outcome,[12],inactive
same,outcome,[13],inactive
same,outcome,[14],inactive
same,outcome,[15],inactive
same,outcome,[16],inactive
same,outcome,[17],inactive
same,outcome,[18],inactive
CCOCCOCCO,outcome,[1],inactive
same,outcome,[2],inactive
same,outcome,[3],inactive
same,outcome,[4],inactive
same,outcome,[5],inactive
same,outcome,[6],inactive
same,outcome,[7],inactive
same,outcome,[8],inactive
same,outcome,[10],inactive
same,outcome,[11],inactive
same,outcome,[12],inactive
same,outcome,[13],inactive
same,outcome,[14],inactive
same,outcome,[15],inactive
same,outcome,[16],inactive
same,outcome,[17],inactive
same,outcome,[18],inactive
CN(C)C(=O)NC1(c2ccccc2)CCN(CC[C@@]2(c3ccc(F)c(F)c3)CN(C(=O)c3ccccc3)CCO2)CC1,outcome,[1],inactive
same,outcome,[2],inactive
same,outcome,[3],inactive
same,outcome,[4],inactive
same,outcome,[5],inactive
same,outcome,[6],inactive
same,outcome,[7],inactive
same,outcome,[8],inactive
same,outcome,[9],inactive
same,outcome,[10],inactive
same,outcome,[11],inactive
same,outcome,[12],inactive
same,outcome,[13],inactive
same,outcome,[14],inactive
same,outcome,[15],inactive
same,outcome,[16],inactive
same,outcome,[17],inactive
same,outcome,[18],inactive
CC(=O)OCC(COC(C)=O)OC(C)=O,outcome,[1],inactive
same,outcome,[19],inactive
same,outcome,[2],inactive
same,outcome,[3],inactive
same,outcome,[4],inactive
same,outcome,[5],inactive
same,outcome,[6],inactive
same,outcome,[7],inactive
same,outcome,[8],inactive
same,outcome,[9],inactive
same,outcome,[10],inactive
same,outcome,[11],inactive
same,outcome,[12],inactive
same,outcome,[13],inactive
same,outcome,[15],inactive
same,outcome,[16],inactive
same,outcome,[17],inactive
same,outcome,[18],inactive
Cc1c(C)c2c(c(C)c1O)CCC(C)(COc1ccc(CC3SC(=O)NC3=O)cc1)O2 (configuration not stated),outcome,[1],inactive
same,AC50,[2],30.3 µM (active)
same,AC50,[3],29.3 µM (active)
same,AC50,[4],30.6 µM (active)
same,AC50,[5],9.95 µM (active)
same,AC50,[7],20 µM (active)
same,AC50,[8],34.2 µM (active)
same,outcome,[9],inactive
same,AC50,[10],17.3 µM (active)
same,AC50,[11],33.9 µM (active)
same,AC50,[12],20 µM (active)
same,AC50,[13],14 µM (active)
same,AC50,[14],23 µM (active)
same,AC50,[15],28.4 µM (active)
same,outcome,[16],inactive
same,AC50,[17],28.6 µM (active)
same,outcome,[18],inactive
